Measurements reported in PubChem BioAssay AID588511 (Johns Hopkins Ion Channel Center, 2011).
Out of some 310,000 compounds screened, about 3,600 (1.2%) were called active.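 The calls were made as follows: active = ratio plate-corrected score three or more library SD toward inhibition, starting fluorescence score within five deviations; inactive = the rest.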 The sample as a whole holds a higher share of actives than the screen did.

Biological target: Anoctamin-1 (Mus musculus) (UniProt Q8BHY3)
Assay: TMEM16A chloride channel inhibitors, primary screen, cell-based, HTS (AID 588511);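 as to normalized B-score (activity score, 25-100; higher = stronger inhibition): score derived from kinetic fluorescence span divided by baseline fluorescence per well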
Settings: HEK293 TMEM16A/YFP iodide influx fluorescence, ionomycin; at 10 µM

Anoctamin-1 (Mus musculus), sequence (Q8BHY3 whole entry, looked up): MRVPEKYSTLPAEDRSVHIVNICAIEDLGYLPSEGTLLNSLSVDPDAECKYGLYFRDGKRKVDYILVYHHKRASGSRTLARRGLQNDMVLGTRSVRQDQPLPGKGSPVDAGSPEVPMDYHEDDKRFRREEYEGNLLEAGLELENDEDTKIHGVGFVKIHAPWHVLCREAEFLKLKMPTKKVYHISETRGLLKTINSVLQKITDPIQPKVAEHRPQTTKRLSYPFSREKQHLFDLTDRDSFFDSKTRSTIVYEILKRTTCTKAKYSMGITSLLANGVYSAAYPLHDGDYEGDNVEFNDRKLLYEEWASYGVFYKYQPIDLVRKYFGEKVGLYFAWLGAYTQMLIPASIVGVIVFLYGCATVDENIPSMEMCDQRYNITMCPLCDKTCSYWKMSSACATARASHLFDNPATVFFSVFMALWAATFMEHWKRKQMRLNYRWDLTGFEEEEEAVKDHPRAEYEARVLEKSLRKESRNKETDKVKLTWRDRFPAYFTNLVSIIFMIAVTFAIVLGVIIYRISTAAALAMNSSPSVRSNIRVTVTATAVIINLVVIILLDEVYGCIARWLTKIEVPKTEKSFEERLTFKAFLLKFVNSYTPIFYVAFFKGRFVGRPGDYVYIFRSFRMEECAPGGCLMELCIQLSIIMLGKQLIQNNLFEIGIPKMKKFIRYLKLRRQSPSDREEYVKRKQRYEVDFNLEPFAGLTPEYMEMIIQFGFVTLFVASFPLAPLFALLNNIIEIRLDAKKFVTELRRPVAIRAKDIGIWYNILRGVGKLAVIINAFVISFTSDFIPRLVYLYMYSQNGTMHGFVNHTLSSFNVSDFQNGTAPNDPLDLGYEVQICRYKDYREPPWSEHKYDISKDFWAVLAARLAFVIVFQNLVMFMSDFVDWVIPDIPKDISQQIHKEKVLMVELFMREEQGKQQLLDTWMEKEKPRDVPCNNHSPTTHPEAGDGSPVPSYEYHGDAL

Row | SMILES | normalized B-score (activity score, 25-100; higher = stronger inhibition)
1 | CCN(CC)C(=O)c1ccc(NC(=O)c2sccc2-c2ccccc2)cc1 | inactive
2 | CCCCCn1c(=O)c(C(=O)NCc2ccccn2)c(O)c2ccccc21 | 25 (active)
3 | CCCCCn1c(=O)c(C(=O)NCc2ccccc2)c(O)c2ccccc21 | inactive
4 | O=c1[nH]c(=O)n(-c2ccccc2)c(O)c1C=NC12CN3CN(CN(C3)C1)C2 | inactive
5 | O=C(Cn1c(=O)n(CC2CS2)c2ccccc21)N1CCCCC1 (stereo not given) | inactive
6 | CCCCn1c(=O)c(C(=O)Nc2ccccc2Cl)c(O)c2ccccc21 | inactive
7 | c1ccc(CCNC2CCCCCC2)cc1 | inactive
8 | O=[N+]([O-])c1ccc(C2C3C(c4ccccc4)=NC4(CCCCC4)N32)cc1 (stereo not given) | inactive
9 | CN(C)S(=O)(=O)c1cc(C(=O)N2CCC(C(=O)O)(c3ccccc3)CC2)ccc1Cl | inactive
10 | CCN(CC)P(=O)(Oc1cccc(C)c1)N(CC)CC | inactive
11 | COc1ccccc1NC(=O)N1C[C@@H]2C[C@@H](C1)c1cccc(=O)n1C2 | inactive
12 | CC1(C)C(c2ccccc2)=NC(c2cccnc2)=[N+]1[O-] | inactive
13 | COc1ccc(-c2nn(CCC#N)cc2C(=O)Nc2ccc(C(C)=O)cc2)cc1 | inactive
14 | Cc1ccc(P(=S)(c2ccc(C)o2)N2CCOCC2)o1 | inactive
15 | CCN(CC)C(=O)c1ccc(NC(=O)c2cc(-n3cnnc3)ccc2Cl)cc1 | 100 (active)
16 | CCCCCCCCCCCCn1ccc(=N)cc1 | 25 (active)
17 | Nc1ccc(C(=O)N/N=C2/CN3CCC2CC3)cc1 | inactive
18 | CCOc1cccc(=NC2CCCCC2)c2c(C)[nH]c(C)c12 | 25 (active)
19 | CCOC(=O)C1CN(C)CCC1=O (stereo not given) | inactive
20 | COc1ccc(-n2c(-c3ccccc3)nc3ccccc3c2=O)cc1 | inactive
